HTT ATP protect: protects HTT-Q103 PC12 cells, measured by ATP; PC12 HTT-Q103 induced, cytoprotection, ATP luminescence, 40 h; Potency, µM (doses to about 56.4 µM), for the others: cytoprotection (ATP increase), most hits filed as activators; actives 0.14% (n = 230,000); AID 1471; note: potency is the fitted concentration of half-maximal effect; % of control where 0% means no effect; nearly all actives have a fitted effect of over 45% in size
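Stable PC12 Q103-GFP cells in serum-supplemented, phenol red-free DMEM; induction by tebufenozide at 100 nM final; compound dose series; cell viability quantified luminescently from ATP.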
HPGD block: blocks human HPGD enzyme activity; actives 4.3% (n = 150,000); purified HPGD, NADH fluorescence kinetic, PGE2 substrate; P15428; Potency, µM, inactives show at the highest dose activity change, negative = inhibition, usual class: inhibitors; active = well fitted inhibition curve with a large enough effect, not every such curve was filed as active; inconclusive = small, poorly fitted or top-dose-only effect, or another doubt; inactive = no such curve, though single readings can be large or run the other way; note: potency is the fitted concentration of half-maximal effect; % is set by controls: 0 for no effect and ±100 for the full control effect
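20 nM HPGD preincubated 15 min at room temperature with compound in 50 mM Tris-HCl pH 8, 0.01% Tween 20. Started with 1 mM NAD+ and 30 uM prostaglandin E2; NADH fluorescence (360/450 nm) read 5 times over 30-s intervals, last minus first.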
PNC inhibitor: perinucleolar compartment assembly inhibition; PC3M PTB-GFP, PNC prevalence imaging, 16 h; hits give low values; activity change (PNC), negative = inhibition, % at 10 µM; actives 3.1% (n = 140,000);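 active = readout at or below -70, meaning at least 70% loss of cells showing the perinucleolar compartment, a nuclear body marking cancer cells; inconclusive = readout between -30 and a set limit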;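 note: plate controls were DMSO wells for no effect and camptothecin positive control wells for full effect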
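PC3M cells stably expressing PTB-GFP, 750–1000 cells/well, treated 16 h at 37 °C with compound (23 nl of library stock), in duplicate. After paraformaldehyde fixation and Hoechst stain, imaged at 20x; PNC prevalence scored by image analysis.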
RGS12 GoLoco inh: inhibitors of human Gai1-RGS12 GoLoco interaction (red fluorophore); P63096; Potency, µM (top dose mostly 61.6 µM), without a hit: top-dose activity, negative = inhibition, actives largely listed as inhibitors; Gai1:RGS12 GoLoco peptide FP, rhodamine, 10 min; actives 0.44% (n = 230,000); active = well fitted inhibition curve with a large enough effect, not every such curve was filed as active; inactive = no such curve, though single readings can be large or run the other way; note: potency is the fitted concentration of half-maximal effect; % is set by controls: 0 for no effect and ±100 for the full control effect; nearly all actives have a fitted effect of over 30% in size
Target sequence (P63096 whole entry, looked up): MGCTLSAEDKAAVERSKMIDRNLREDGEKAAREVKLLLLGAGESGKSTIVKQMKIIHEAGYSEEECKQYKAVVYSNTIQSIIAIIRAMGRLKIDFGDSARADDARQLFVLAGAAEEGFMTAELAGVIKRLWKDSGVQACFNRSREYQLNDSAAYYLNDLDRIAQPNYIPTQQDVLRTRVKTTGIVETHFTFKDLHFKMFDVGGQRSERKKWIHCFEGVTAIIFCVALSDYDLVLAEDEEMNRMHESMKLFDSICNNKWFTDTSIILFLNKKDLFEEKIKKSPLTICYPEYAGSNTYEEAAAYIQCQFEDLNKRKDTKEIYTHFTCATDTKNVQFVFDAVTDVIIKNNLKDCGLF
ALDH1A1 block: inhibitors of human aldehyde dehydrogenase 1A1; actives 7.3% (n = 220,000); AID 1030; Potency, µM (series often up to 75.3 µM), for inactives: at the top dose activity, negative = inhibition, actives largely listed as inhibitors; Purified ALDH1A1, NADH fluorescence, propionaldehyde substrate; active = well fitted inhibition curve with a large enough effect, not every such curve was filed as active; inconclusive = small, poorly fitted or top-dose-only effect, or another doubt; inactive = no such curve, though single readings can be large or run the other way;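 note: potency is the fitted concentration of half-maximal effect; plate controls were no enzyme wells and a reference inhibitor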
HttQ103 aggreg: mutant huntingtin aggregation inhibition | PC12 HttQ103-GFP aggregates, Acumen cytometry, 40 h | Potency, µM (highest dose often 46.1 µM), for the others: at the top dose activity change, negative = inhibition, most hits filed as inhibitors | actives 1.1% (n = 220,000); note: potency is the fitted concentration of half-maximal effect; % is set by controls: 0 for no effect and ±100 for the full control effect; nearly all actives have a fitted effect of over 60% in size
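PC12 cells with ecdysone-inducible HTT exon1 Q103-GFP, induced by 100 nM tebufenozide, given compounds in a concentration series. GFP aggregates (1–25 um, 6 SD above background) counted in lysates by laser-scanning cytometry, 488 nm excitation.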
Active calls of the source: *; [ ] = remark or other dose. This is a sample that favours compounds with a hit; in the whole collection about 11% have one here. Unless noted, calls come from the whole dose curve; as a rule, active = well fitted curve in the direction sought with a large enough effect; inconclusive = small, poorly fitted or top-dose-only effect, or another doubt; inactive = no such curve, though single readings can be large; an effect the other way counts as inactive or inconclusive.

Results for CN(Cc1ccccc1)c1ncnc2ccc(Br)cc12 ?
HTT ATP protect: -48%; HPGD block: -20%; PNC inhibitor: 40; RGS12 GoLoco inh: 8%; ALDH1A1 block: -2%; HttQ103 aggreg: 0.35µM*

What do the screens show for `COc1cccc(CC(=O)Nc2nccs2)c1`?
HTT ATP protect: -1%[10 µM]; HPGD block: -16%; PNC inhibitor: inconclusive; RGS12 GoLoco inh: 1%; ALDH1A1 block: -10%; HttQ103 aggreg: -9%[9.22 µM]

How did O=C(CSc1ccc(-c2ccccc2)nn1)N1CCOCC1 do in these assays?
HTT ATP protect: -15%; HPGD block: -22%; PNC inhibitor: 2; RGS12 GoLoco inh: 9%; ALDH1A1 block: 28µM*; HttQ103 aggreg: 10%

Results for O=C(O)CCCCCN1C(=O)/C(=C/c2ccncc2)SC1=S ?
HTT ATP protect: 15%[10 µM]; HPGD block: -17%; PNC inhibitor: inconclusive; RGS12 GoLoco inh: 6%; ALDH1A1 block: -15%; HttQ103 aggreg: 42%[9.22 µM]

What do the screens show for `O=C(N/N=C/c1c(Cl)cccc1Cl)c1ccccc1F`?
HPGD block: -19%; PNC inhibitor: -84*; RGS12 GoLoco inh: -24%; ALDH1A1 block: 1%; HttQ103 aggreg: 18%

How did CN1CC(=O)N(CC(=O)Nc2cccc(S(=O)(=O)N3CCOCC3)c2)C1=O do in these assays?
HTT ATP protect: -41%; RGS12 GoLoco inh: 8%; ALDH1A1 block: -5%; HttQ103 aggreg: 3%

What do the screens show for `Cc1nn(-c2ccccc2)c(C)c1C(=O)NCc1cccs1`?
HTT ATP protect: 6%[10 µM]; HPGD block: inconclusive; PNC inhibitor: 12; RGS12 GoLoco inh: 9%; ALDH1A1 block: 4%; HttQ103 aggreg: -13%

Results for O=C(Nc1ccncc1)Nc1ccc(F)cc1F ?
HTT ATP protect: -4%[1.9 µM]; HPGD block: -16%; PNC inhibitor: 13; RGS12 GoLoco inh: -4%; ALDH1A1 block: -11%; HttQ103 aggreg: 35µM*

What do the screens show for `Cc1nc(N)nc(N)c1/C=C/C(C)(C)c1ccc(Cl)cc1`?
HTT ATP protect: -52%[10 µM]; RGS12 GoLoco inh: 9%; ALDH1A1 block: 4%; HttQ103 aggreg: inconclusive

How did CCC(C)[C@H](NC(=O)N1CCN(C)CC1)C(=O)OC (some centres not stated) do in these assays?
HTT ATP protect: 6%[10 µM]; HPGD block: -7%; PNC inhibitor: inconclusive; RGS12 GoLoco inh: -4%; ALDH1A1 block: -1%; HttQ103 aggreg: 0%

What do the screens show for `Cc1ccsc1C1C2=C(CCCC2=O)Nc2ncnn21` (configuration not stated)?
HTT ATP protect: 3%[0.074 µM]; HPGD block: -23%; PNC inhibitor: inconclusive; RGS12 GoLoco inh: -2%; ALDH1A1 block: inconclusive; HttQ103 aggreg: 13%

What do the screens show for `Cc1cc(C(=O)CSc2nnc(N)s2)c(C)n1Cc1ccco1`?
HTT ATP protect: -135%; RGS12 GoLoco inh: 9%; ALDH1A1 block: -7%; HttQ103 aggreg: -21%

How did CC(C)CC(=O)Nc1ccc(-c2cn3ccsc3n2)cc1 do in these assays?
HTT ATP protect: -188%[0.074 µM]; HPGD block: 25µM*; PNC inhibitor: inconclusive; RGS12 GoLoco inh: 5%; ALDH1A1 block: 0%; HttQ103 aggreg: inconclusive

What do the screens show for `CC(=O)N/C(=C/c1ccc2c(c1)OCO2)C(=O)O`?
HTT ATP protect: 18%[10 µM]; RGS12 GoLoco inh: 2%; ALDH1A1 block: 0%; HttQ103 aggreg: 4%[9.22 µM]

How did CCCN(CCC)C(=O)c1ccc2c(c1)OCO2 do in these assays?
HTT ATP protect: 9%[10 µM]; HPGD block: 25µM*; PNC inhibitor: 24; RGS12 GoLoco inh: -5%; ALDH1A1 block: 4%; HttQ103 aggreg: -15%
